For 13 compounds, growth results are on record in PubChem BioAssay (NCI).

Holding throughout (test): NCI-60 one-dose screen, 48 h (100 = growth as untreated, 0 = no growth, -100 = all killed)
Common to all, as to settings: 10 µM unless noted

Assay [1] concerns NCI-H23 lung.
Assay [2] has as its system NCI-H226 lung.
For assay [3], the system named is NCI-H322M lung.
For assay [4], the system named is HOP-62 NSCLC.
Assay [5] relates to NCI-H460 lung.
Assay [6] concerns HOP-92 NSCLC.
Assay [7] concerns NCI-H522 lung.
Assay [8] deals with A549/ATCC NSCLC.
The test system of assay [9] is 786-0 renal.
Assay [10] deals with COLO 205 colon.

This is part of a sample that, as a whole, favours compounds with a hit. Of some 83,000 tested, about 20% had one in any assay.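 Percent growth is the endpoint: 0 to 100 indicates growth inhibition (40 means 60% inhibition), 0 means no net growth, and negative values indicate cell death.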 Values without a mark were called inactive. Calls of active or inactive are those of the source. How the source made its calls: active means growth percent below 10; inactive means the rest.

With `O=C(NCCCNC(=O)OCc1ccc2cccc(O)c2n1)OCc1ccc2cccc(O)c2n1`, the growth in [1] is 70%; in [2] it was 71.1%; in [3], 59.4%; in [4], 32.1%; in assay [5], 26.1%; in assay [6], 33.9%. Also, the growth in assay [7] is 18.4%; in assay [8] it was 47.5%; in assay [9], 60.1%; in [10] it was 29.6%.
`Cn1cc(-c2noc(C(=O)c3cn(C)c4ncccc34)n2)c2ccccc21`: the growth in [1] is 92.3%; in [2], 89.4%; in assay [3], 95.5%; in assay [4], 95%; in [5], 99.3%; in [6], 41.4%. The growth was 81.1% in assay [7], 100% in assay [8], 94.5% in assay [9] and 99.8% in assay [10].
As to `Fc1cc2[nH]ncc2c2c3c(c(-c4cn[nH]c4C(F)(F)F)nc12)C1CCC3C1` (stereo not given), the growth in assay [1] was -4.72% (active); in assay [2] it was 4.86% (active); in [3] it was 0.591% (active); in assay [4] it was -19.4% (active); in [5], 1.8% (active); in assay [6], 17.1%. Further, the growth was -2.89% (active) in assay [7], -6.2% (active) in [8], 2.72% (active) in assay [9] and -74.7% (active) in [10].
Turning to `OC(c1ccc(Cl)cc1)(c1ccc(Cl)cc1)C(O)(c1ccc(Cl)cc1)c1ccc(Cl)cc1`, the growth in assay [1] is 53.1%; in assay [2] it was 54.6%; in assay [3], 46.4%; in assay [4], 65.1%; in assay [5], 26.6%; in assay [6], 24.7%. Also, the growth in assay [7] is 41.6%; in [8], 44.9%; in [9] it was 31.9%; in assay [10], 45%.
As to `C=C1C(=O)O[C@H]2[C@H]1CC/C(COC(=O)NCc1ccc(Cn3c(=O)sn(-c4ccc(Cl)cc4)c3=O)cc1)=C\CC[C@@]1(C)O[C@@H]21`, the growth in assay [1] was 94.9%; in assay [2], 87.4%; in assay [3], 104%; in assay [4], 106%; in assay [5], 101%; in [6], 45.5%. In addition, the growth in assay [7] was -8.38% (active); in [8] it was 95.9%; in assay [9], 70.8%; in [10], 24%.
For the compound `COC(=O)[C@]1(C)CC[C@]2(C)CC[C@]3(C)C(=CC(=O)[C@@H]4[C@@]5(C)CCC(=O)NC(C)(C)[C@@H]5CC[C@]43C)[C@@H]2C1`, the growth in assay [1] was -77.5% [100 µM] (active); in assay [2], -58.3% [100 µM] (active); in assay [3], 29.1% [100 µM]; in [4], -70.8% [100 µM] (active); in assay [5], -17.2% [100 µM] (active); in assay [6], -85.6% [100 µM] (active). In addition, the growth was -73.4% [100 µM] (active) in assay [7], 9.53% [100 µM] (active) in [8], -70.9% [100 µM] (active) in [9] and -51.2% [100 µM] (active) in [10].
As for `CCOC(=O)c1c[nH]n2c(=S)ncnc12`, the growth was 97.4% in assay [1]; 97.4% in assay [2]; 110% in assay [3]; 89.8% in [4]; 115% in assay [5]; 113% in assay [6]. For the same compound, the growth in assay [7] was 96.8%; in assay [8] it was 106%; in assay [9] it was 95.8%; in assay [10], 100%.
As to `CCOc1cccc2c(NC(C)CCCN(CC)CC)c(C)cnc12` (stereo not given), the growth is 110% in assay [1]; 103% in [2]; 91.8% in assay [3]; 98.9% in [4]; 110% in [5]; 97% in assay [6]. The growth was 94.7% in assay [7], 91.4% in [8], 103% in [9] and 77.1% in assay [10].
For the compound `O=C(CCN1CCCCC1)c1ccc(Cl)cc1`, the growth in [1] is 110%; in [2], 94.6%; in [3], 99.9%; in [4] it was 100%; in [5] it was 97.8%; in assay [6] it was 83.1%. Also, the growth in assay [7] was 95.8%; in [8] it was 109%; in assay [9], 103%; in assay [10] it was 107%.
As for `C=C(CN=[N+]=[N-])[C@@H]1CC[C@]2(C)[C@H](CC[C@@H]3[C@H]4[C@H]5OC(=O)[C@@]4(CCC5(C)C)CC[C@]32C)[C@@]1(C)CCC#N`, the growth in assay [1] is 82.2% [100 µM]; in assay [2] it was 83.1% [100 µM]; in assay [3], 96.9% [100 µM]; in [4] it was 90.9% [100 µM]; in [5], 73.5% [100 µM]; in assay [6], 65% [100 µM]. Further, the growth in assay [7] was 70.2% [100 µM]; in assay [8], 78.6% [100 µM]; in [9], 87.9% [100 µM]; in assay [10], 100% [100 µM].
As to `CC1Cc2c(Cl)ncnc2N(C)c2ccc(O)cc21` (stereo not given), the growth in assay [1] is 45.7%; in assay [2] it was 82.2%; in [3], 44.2%; in assay [4], 53.8%; in assay [5] it was 84.3%; in [6] it was 85.1%. The growth in [7] is 92.5%; in [8] it was 28.4%; in [9], -3.93% (active); in assay [10], 91.7%.
For `C=C(C)[C@@H]1CC[C@]2(C)[C@H](CC[C@@H]3[C@@H]([C@@](C)(O)CCC=C(C)C)CC[C@]32C)[C@@]1(C)CCC(=O)O`, the growth in assay [1] is -5.71% [100 µM] (active); in assay [2] it was -41.5% [100 µM] (active); in assay [3], -6.31% [100 µM] (active); in assay [4] it was -61.4% [100 µM] (active); in assay [5] it was -34.9% [100 µM] (active); in assay [6], -49.4% [100 µM] (active). For the same compound, the growth in [7] was -13.6% [100 µM] (active); in assay [8] it was 14.9% [100 µM]; in assay [9] it was 1.09% [100 µM] (active); in assay [10], -69.5% [100 µM] (active).
Turning to `CCNC(=O)N1CCc2c(Cl)c3c(c(OC)c2[C@@H]1[C@H]1OCc2c1ccc(OC)c2OC)OCCO3`, the growth in assay [1] was 32.6%; in assay [2], 60.1%; in [3], 30.1%; in assay [4], 35.3%; in [5], 9.88% (active); in [6] it was 44.5%. Also, the growth in assay [7] is 11.6%; in assay [8] it was 35.2%; in assay [9], 26.9%; in assay [10], -11% (active).
